The values that follow come from the supplement of paper PMC9925115.

Where a name gives a salt, the structure may show the parent alone. ± gives the uncertainty stated by the source.

In experiment [1] the test system is FLX1. Kind of experiment: cell viability z-score within plate (CellTiter-Glo), mean of 3 biological replicates; higher = higher viability relative to plate (less growth inhibition). To be noted: 2 µM; time (hr): 120. Here is the method: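 FLX1 fibrolamellar carcinoma cells (DNAJB1-PRKACA fusion), 600 cells/well in 384-well plates, treated with a Selleck kinase inhibitor library (L1200) at 2 uM for 5 days (120 hr); viability by CellTiter-Glo. A z-score was computed within each plate and averaged over three biological replicates.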
For orientation: ATP-based viability assays read luminescence as a measure of living cells.

In experiment [2] the test system is FLX1 + dox-induced PRKAR1A G325D. As to the kind of experiment: difference in log2 fold change of viability vs plate median (dox-induced PRKAR1A G325D minus uninduced); higher = compound less effective when PKA is inhibited. The following applies: concentration: not stated (2 or 5 uM); 5 days. Here is the method: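 For each plate a log2 fold change vs the plate median was derived, and the values without dox were subtracted from those with dox, averaged over three biological replicates.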

As to `Cc1ccc(NC(=O)c2cccc(C(C)(C)C#N)c2)cc1Nc1ccc2ncn(C)c(=O)c2c1`, the “cell viability z-score within plate” value in experiment [1] is -1.84 ± 0.14. Also, the “difference in log2 fold change of viability” value (shortened to “difference in log2 fold change”) in experiment [2] turned out to be 0.173.
Take `CN1CCN(Cc2ccc(-c3cnc4[nH]cc(-c5ccc6[nH]ccc6c5)c4c3)cc2)CC1`: the “cell viability z-score within plate” value in experiment [1] is -0.36 ± 0.19. The “difference in log2 fold change” value in experiment [2] is -0.00541.
Take `CO[C@H]1C[C@@H]2CC[C@@H](C)[C@@](O)(O2)C(=O)C(=O)N2CCCC[C@H]2C(=O)O[C@H]([C@H](C)C[C@@H]2CC[C@@H](OP(C)(C)=O)[C@H](OC)C2)CC(=O)[C@H](C)/C=C(\C)[C@@H](O)[C@@H](OC)C(=O)[C@H](C)C[C@H](C)/C=C/C=C/C=C/1C` [Ridaforolimus (Deforolimus, MK-8669)]: the “cell viability z-score within plate” value in experiment [1] is -0.102 ± 0.36. In experiment [2], the “difference in log2 fold change” value was found to be 0.419.
For `CC(C)CCN1c2nc(Nc3cc(F)c(O)c(F)c3)ncc2N(C)C(=O)C1C` (configuration not stated) the same measures were -0.812 ± 0.59 and -0.074.
Regarding `CC(C)CC(=O)Nc1n[nH]c2c1CN(C(=O)C1CCN(C)CC1)C2(C)C`, in experiment [1], the “cell viability z-score within plate” value amounted to 0.0889 ± 0.24. Further, the “difference in log2 fold change” value in experiment [2] is 0.243.
Taken in the same sequence, the figures for `CN1CCCN(C(=O)c2cccc(-c3ccc(/C=C4/C(=O)Nc5ccc(Cl)cc54)o3)c2)CC1` were 0.408 ± 0.47 and -0.148.
As for `Cc1[nH]c(/C=C2\C(=O)Nc3ccc(S(=O)(=O)N(C)c4cccc(Cl)c4)cc32)c(C)c1C(=O)N1CCN(C)CC1`, in experiment [1], the “cell viability z-score within plate” value is -0.214 ± 0.72. For the same compound, the “difference in log2 fold change” value in experiment [2] was found to be 0.163.
Taken in the same sequence, the figures for `CNC(=O)c1cc(Oc2ccc(NC(=O)Nc3ccc(Cl)c(C(F)(F)F)c3)c(F)c2)ccn1` [Regorafenib (BAY 73-4506)] were 2 ± 0.81 and -0.347.
Turning to `CCc1ccc(/C=C2/SC(=S)NC2=O)cc1`, in experiment [1], the “cell viability z-score within plate” value is 0.872 ± 0.44. For the same compound, in experiment [2], the “difference in log2 fold change” value amounted to 0.116.
For `COc1cc2ncnc(Nc3ccc(F)c(Cl)c3)c2cc1NC(=O)/C=C/CN1CCCCC1` the same measures were 0.26 ± 0.81 and -0.0217.
Regarding `CC(C)n1nc(-c2cc3cc(O)ccc3[nH]2)c2c(N)ncnc21` [Torkinib (PP242)], in experiment [1], the “cell viability z-score within plate” value was -0.546 ± 0.32. Further, the “difference in log2 fold change” value in experiment [2] is 0.611.
On to `COc1cc2c(Oc3ccc4[nH]c(C)cc4c3F)ncnc2cc1OCCCN1CCCC1` [Cediranib (AZD2171)], for which the “cell viability z-score within plate” value in experiment [1] came out at 0.6 ± 0.47. In experiment [2], the “difference in log2 fold change” value came to 0.58.
`Cc1ccc(NC(=O)c2ccc(CN3CCN(C)CC3)cc2)cc1Nc1nccc(-c2cccnc2)n1` [Imatinib Mesylate (STI571)]: the “cell viability z-score within plate” value in experiment [1] is -1.25 ± 0.88. In experiment [2], the “difference in log2 fold change” value was determined as 0.343.
Turning to `C=CC(=O)Nc1cccc(Nc2nc(Nc3ccc(OCCOC)cc3)ncc2F)c1`, in experiment [1], the “cell viability z-score within plate” value is -0.411 ± 0.22. Further, the “difference in log2 fold change” value in experiment [2] was -0.726.
For `O=C(Nc1ccc(-c2ccnc(Nc3ccc(N4CCOCC4)cc3)n2)cc1)C1CCCN1` (configuration not stated) the same measures were 0.342 ± 0.56 and 0.201.
For `Cc1cnc(Nc2ccc(N3CCN(C)CC3)cc2)nc1Nc1cccc(S(=O)(=O)NC(C)(C)C)c1` the same measures were 0.0181 ± 0.39 and -0.303.
Taken in the same sequence, the figures for `CCOc1cc(C(=O)N2CCC(N3CCN(C)CC3)CC2)ccc1Nc1ncc2c(n1)N(C1CCCC1)c1ccccc1C(=O)N2C` were 0.444 ± 0.17 and 0.00328.
As to `CC(C)(C)c1ccc(S(=O)(=O)/C=C/C#N)cc1`, the “cell viability z-score within plate” value in experiment [1] was -0.975 ± 1.1. Also, in experiment [2], the “difference in log2 fold change” value was 0.145.
On to `COc1cc(Nc2ncc(F)c(Nc3ccc4c(n3)NC(=O)C(C)(C)O4)n2)cc(OC)c1OC`, for which the “cell viability z-score within plate” value in experiment [1] came out at 0.701 ± 0.4. For the same compound, in experiment [2], the “difference in log2 fold change” value is -0.353.
As for `C[C@H]1[C@H](C)CC[C@]2(C(=O)O)CC[C@]3(C)C(=CC[C@@H]4[C@@]5(C)C[C@@H](O)[C@H](O)[C@@](C)(CO)[C@@H]5CC[C@]43C)[C@H]12` [Asiatic Acid], in experiment [1], the “cell viability z-score within plate” value was determined as 0.124 ± 0.46. The “difference in log2 fold change” value in experiment [2] was -0.0847.
Taken in the same sequence, the figures for `O=C1Nc2ccccc2/C1=C1/Nc2ccccc2C1=O` [Indirubin] were 1.02 ± 0.66 and 0.211.
On to `O=C(Nc1ccc(OC(F)(F)F)cc1)c1sccc1NCc1ccnc2ccccc12`, for which the “cell viability z-score within plate” value in experiment [1] is 0.792 ± 0.22. In addition, the “difference in log2 fold change” value in experiment [2] came out at 0.386.
For `O=C(NOCC1CC1)c1ccc(F)c(F)c1Nc1ccc(I)cc1Cl` the same measures were 0.606 ± 0.25 and 0.453.
For `O=C(c1cccc(Cl)c1F)N1CCN(Cc2cccc(Nc3nccs3)n2)CC1` the same measures were -0.394 ± 0.96 and -0.738.
Taken in the same sequence, the figures for `C[C@@H](Oc1cc(-c2cnn(C3CCNCC3)c2)cnc1N)c1c(Cl)ccc(F)c1Cl` were 0.281 ± 0.54 and -0.703.
On to `Cc1cn(-c2cc(NC(=O)c3ccc(C)c(Nc4nccc(-c5cccnc5)n4)c3)cc(C(F)(F)F)c2)cn1` [Nilotinib (AMN-107)], for which the “cell viability z-score within plate” value in experiment [1] was found to be 0.322 ± 0.59. In addition, the “difference in log2 fold change” value in experiment [2] stood at 0.157.
Turning to `Cc1cc([C@@H](C)Nc2ccccc2C(=O)O)c2nc(N3CCOCC3)cc(=O)n2c1`, the “cell viability z-score within plate” value in experiment [1] is -2.82 ± 2. In addition, the “difference in log2 fold change” value in experiment [2] is 0.0369.
For `O=C(Nc1cccc(Cl)c1)Nc1ncc(CCNc2ncnc3ccsc23)s1` [SNS-314 Mesylate] the same measures were -2.37 ± 0.38 and -0.153.
Taken in the same sequence, the figures for `O=c1ccc2ccc(O)c(O)c2o1` [Daphnetin] were 1.53 ± 0.8 and -0.062.
Taken in the same sequence, the figures for `COc1cc2nccc(Oc3ccc(NC(=O)C4(C(=O)Nc5ccc(F)cc5)CC4)cc3)c2cc1OC` were 0.561 ± 0.36 and 0.457.
For `CCN1CCN(Cc2ccc(-c3cc4c(N[C@H](C)c5ccccc5)ncnc4[nH]3)cc2)CC1`, the “cell viability z-score within plate” value in experiment [1] turned out to be 0.278 ± 0.61. Moreover, the “difference in log2 fold change” value in experiment [2] was -0.338.
